PubChem BioAssay (NCI)
The panel holds about 83,000 compounds, 20% with a hit somewhere; the sample as a whole holds those more often.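 Testing used 96-well plates and a 48-hour single-concentration exposure. Example: -40 means 40% of the starting cells died.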 Calls of active or inactive are those of the source. Rule for the calls: active = growth percent below 10; inactive = the rest.

Key:
Assay in all cases: NCI-60 one-dose screen, 48 h (100 = growth as untreated, 0 = no growth, -100 = all killed)
Conditions in all cases: 10 µM unless noted
[1] = system: NCI-H23 lung
[2] = system: NCI-H226 lung
[3] = system: NCI-H322M lung
[4] = system: HOP-62 NSCLC
[5] = system: NCI-H460 lung
[6] = system: NCI-H522 lung
[7] = system: A549/ATCC NSCLC
[8] = system: 786-0 renal
[9] = system: COLO 205 colon
[10] = system: DU-145 prostate
[11] = system: K-562 leukemia
[12] = system: MALME-3M melanoma
[13] = system: MDA-MB-231 breast
[14] = system: RXF 393 renal
[15] = system: SF-268 CNS
[16] = system: SF-295 CNS
[17] = system: SF-539 CNS
[18] = system: M14 melanoma
[19] = system: HCT-15 colon
[20] = system: UACC-257 melanoma

Measured: growth

COC(=O)[C@]12CC[C@@H](C)[C@H](C)[C@@H]1C1=CC[C@@H]3[C@@]4(C)C=C(O)C(=O)[C@@]5(C)COC(=C54)C[C@@]3(C)[C@]1(C)CC2
active: [1] -73.1% | [2] -48.9% | [3] -25.3% | [4] -50.8% | [5] -66.2% | [6] -70.2% | [7] -59.5% | [8] -89.5% | [9] -63.9% | [10] -80.7% | [11] -97.8% | [12] -59% | [13] -52.7% | [14] -82.4% | [15] -45.3% | [16] -57.4% | [17] -91.4% | [18] -63.2% | [19] -82.3%

COc1ccc(-c2oc3cc(O)c(OC)c(O)c3c(=O)c2OC)cc1O
active: [5] 1.5% | [6] -30.3% | [10] -18.4% | [11] 8.02% | [14] 7.24% | [17] -16% | [18] -24.8%
inactive: [1] 16.1% | [2] 73.5% | [3] 46.7% | [4] 43% | [7] 19.7% | [8] 23.2% | [9] 101% | [12] 38.9% | [13] 11.1% | [15] 13.6% | [20] 53.4% | [19] 17.3%

c1ccc(Nc2nnc(-c3cc(-c4cccnc4)n(-c4ccccc4)n3)s2)cc1
active: [19] 8.1%
inactive: [1] 78.6% | [2] 99.8% | [3] 109% | [4] 99.1% | [5] 80.5% | [6] 71% | [7] 74.1% | [8] 77.1% | [9] 83.3% | [10] 94.3% | [11] 36.1% | [12] 83.3% | [13] 35.6% | [14] 71.8% | [15] 113% | [16] 40.8% | [17] 104% | [20] 139%

O=[N+]([O-])c1cnc(Sc2ccncn2)c([N+](=O)[O-])c1
inactive: [1] 103% | [2] 99.6% | [3] 108% | [4] 99.3% | [5] 100% | [7] 97.6% | [8] 106% | [10] 109% | [13] 91.1% | [14] 94.3% | [15] 101% | [17] 97.7% | [18] 97.2%
active: [6] -83.1% | [9] -11.8% | [11] -46.9% | [12] -53% | [20] -9.5% | [19] 0.0905%

COc1ccc(-c2cnnn2-c2cc(OC)c3c(c2)OCO3)cc1
inactive: [1] 26.6% | [2] 88.4% | [3] 42.8% | [4] 30.2% | [5] 11.2% | [7] 18.3% | [8] 42.3% | [10] 12.8% | [12] 34.4% | [14] 10% | [15] 29.9% | [20] 59.7% | [18] 10.6% | [19] 14.8%
active: [6] -45.2% | [9] -80.4% | [11] 0.651% | [13] 4.19% | [17] -15.2%

Cc1cc(NC(=O)c2ccc(N)cc2)ccc1N=Nc1ccc2c(O)c(N=Nc3ccc(Cl)c(S(=O)(=O)O)c3)c(S(=O)(=O)O)cc2c1
inactive: [1] 69.9% | [2] 81.9% | [3] 62.5% | [4] 64.2% | [5] 49.7% | [6] 78.6% | [7] 60.5% | [8] 110% | [9] 117% | [10] 111% | [11] 62.4% | [12] 105% | [13] 109% | [14] 68.6% | [15] 89.9% | [17] 87.3% | [20] 87.5% | [18] 92.5% | [19] 83.6%

Clc1ccc2nc(Cl)c3ccccc3c2c1
active: [5] -1.38%
inactive: [1] 84.6% | [2] 71.7% | [3] 37.6% | [4] 58.3% | [6] 75.7% | [7] 28.7% | [8] 46.8% | [9] 78.3% | [10] 62.9% | [11] 88% | [12] 67.2% | [13] 74.9% | [14] 59.6% | [15] 76.3% | [17] 63.8% | [20] 93.1% | [18] 99.9% | [19] 91.4%

CC(=O)Oc1ccc(C2OC(c3ccc4ccccc4c3OC(C)=O)=NN2C(C)=O)c(OC(C)=O)c1 (stereo unspecified)
inactive: [1] 28.8% | [2] 15.7% | [3] 24.4% | [4] 14.7% | [9] 15.9% | [10] 22.7% | [13] 39.9% | [15] 13.7% | [17] 13.9% | [19] 34.1%
active: [5] 6.03% | [6] 4.49% | [7] 6.76% | [8] 5.71% | [11] 4.1% | [12] 8.98% | [14] 1.4% | [20] -28.2% | [18] 3.34%

O=C1/C(=N/O)CCc2ccccc21
inactive: [1] 98.1% | [2] 101% | [3] 102% | [4] 91.5% | [5] 92.6% | [6] 94% | [7] 103% | [8] 111% | [9] 100% | [10] 100% | [11] 19.4% | [12] 91.7% | [13] 79.7% | [14] 96.7% | [15] 91% | [17] 88.5% | [20] 90.7% | [18] 104% | [19] 102%

O=C(N1CCC(CN=c2cc3n(-c4ccc(Cl)cc4)c4ccccc4nc-3cc2Nc2ccc(Cl)cc2)CC1)N1CC1
inactive: [2] 37.2%
active: [1] -58.2% | [3] -54.3% | [4] -85.2% | [5] -71.5% | [6] -76.7% | [7] -89.4% | [8] -93.2% | [9] -59% | [10] -95.3% | [11] -66.5% | [12] -72.5% | [13] -56.9% | [14] -93.3% | [15] -63.6% | [17] -88% | [20] -94.4% | [19] -36.8%

COc1ccc(-c2noc(N)c2-c2cc(OC)c3c(c2)OCO3)cc1
active: [6] -23.4% | [11] 2.56% | [12] -2.12% | [17] 9.14%
inactive: [1] 28.1% | [2] 86.3% | [3] 57.5% | [4] 34.6% | [5] 16% | [7] 29.2% | [8] 59.7% | [9] 12.4% | [10] 28.7% | [13] 47.6% | [14] 32.4% | [15] 35.6% | [20] 50.8% | [18] 11.7% | [19] 20.6%

O=C(Nc1cccc(C(F)(F)F)c1)Nc1ccc(OCc2nnc(-c3ccc(Cl)cc3)o2)c(F)c1
inactive: [1] 68% | [2] 94.9% | [3] 86.5% | [4] 50.8% | [5] 63.9% | [6] 64% | [7] 50% | [8] 84.2% | [9] 66.5% | [10] 88.1% | [11] 61% | [12] 55.7% | [13] 58.8% | [14] 58.2% | [15] 83.3% | [17] 82.2% | [20] 62.8% | [19] 42.9%

O=c1ccn(C2CCCO2)c(=O)[nH]1 (stereo unspecified)
inactive: [1] 119% | [2] 114% | [3] 117% | [4] 107% | [5] 106% | [6] 98.5% | [7] 95.3% | [8] 109% | [9] 118% | [10] 109% | [11] 105% | [12] 116% | [13] 107% | [14] 111% | [15] 104% | [17] 91.6% | [20] 90.9% | [18] 107% | [19] 105%

CCC(C)CC(C)C(=O)c1c(O)ccn(O)c1=O (stereo unspecified)
active: [17] 5.81%
inactive: [1] 25.2% | [2] 95.8% | [3] 52.5% | [4] 24% | [5] 23.7% | [6] 33.2% | [7] 22.6% | [8] 70% | [9] 108% | [10] 42.7% | [11] 18.2% | [12] 42.1% | [13] 45.3% | [14] 35.4% | [15] 26.4% | [20] 27.1% | [18] 15.5% | [19] 25.3%

S=C1SCN(Cc2ccccc2)CN1Cc1ccco1
inactive: [1] 94.1% | [2] 111% | [3] 112% | [4] 85.3% | [5] 105% | [7] 101% | [8] 90.5% | [9] 83.3% | [10] 68.3% | [11] 11.6% | [12] 94% | [13] 91.3% | [14] 101% | [15] 94.2% | [17] 65.8% | [20] 72.4% | [18] 87.1% | [19] 41.7%
active: [6] 4.84%

COc1ccc(-c2nnc(COc3ccc(NC(=O)Nc4cc(C(F)(F)F)cc(C(F)(F)F)c4)cc3F)o2)cc1
active: [1] -11% | [2] 7.41% | [5] 4.82% | [6] -17.8% | [7] 3.87% | [9] -40.7% | [11] 9.15% | [12] -16.5% | [13] -22.6% | [20] 0.873%
inactive: [3] 23.4% | [4] 12.3% | [8] 16.2% | [10] 12.4% | [14] 16.3% | [15] 18.8% | [17] 20.3% | [18] 18% | [19] 10%

COc1ccc(-n2nnc(C(=O)O)c2-c2cc(OC)c(OC)c(OC)c2)cc1
inactive: [1] 103% | [2] 104% | [3] 108% | [4] 114% | [5] 106% | [6] 83.6% | [7] 100% | [8] 99.7% | [9] 104% | [10] 116% | [11] 95.1% | [12] 112% | [13] 122% | [14] 105% | [15] 115% | [17] 103% | [20] 102% | [18] 104% | [19] 101%
